# Test results from PubChem BioAssay AID624331 (National Center for Advancing Translational Sciences (NCATS), 2012).
# Inconclusive results are not listed. Where a call stands in place of a potency, no number is given. The source made the active and inactive calls. Calls come from the whole dose curve; as a rule, active = well fitted activation curve with a large enough effect; inconclusive = small, poorly fitted or top-dose-only effect; inactive = no such curve, though single readings can be large or run the other way.
# Assay: qHTS assay for re-activators of p53 using a Luc reporter: Hit Validation with no p53 Expressed
# Settings: p53-null cells, luciferase reporter counter-screen; series mostly up to 46.1 µM
# Method in brief: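 Counter-screen of primary hits in a cell line not transfected with p53, in Opti-MEM with 10% FBS; compounds at several concentrations (10 mM stock, 1:5; top 46.1 µM in well), 24 h at 37 deg C, 5% CO2. Luminescence read after 10 min with Amplite reagent.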
# Potency is the fitted concentration of half-maximal effect.
row,Compound,Potency
1,COc1ccccc1N=Nc1[nH]c2ccc(C)cc2c1O,inactive
2,CC(C)c1ccc(NC(=S)NN2CCOCC2)cc1,inactive
3,c1ccc2nc(-c3ccc(N4CCOCC4)cc3)ccc2c1,inactive
4,CN(C(=O)CSc1nnc(-c2ccco2)o1)C1CCCCC1,inactive
5,Cc1ccc(NC(=O)CCN2C(=O)c3cccc([N+](=O)[O-])c3C2=O)c(Br)c1,inactive
6,O=C(/C=C/Nc1ccc(F)cc1F)c1cccs1,inactive
7,Cc1ccc2nc(-c3ccc(NC(=O)CCN4C(=O)c5ccccc5C4=O)cc3)sc2c1,inactive
8,C/C(=N/NC(=O)c1ccc2c(c1)OCO2)c1ccc(NC(=O)C(F)(F)F)cc1,inactive
9,O=C(CCc1nc(-c2ccccc2)no1)N1CCCC1,inactive
10,CCCCCCC1CC(/C(C)=N\NC(N)=O)OC1=O (centres undefined),inactive
11,CCCCC(=O)NC(c1ccc(Cl)cc1Cl)c1ccc2cccnc2c1O (centres undefined),inactive
12,CC(C)(C)c1ccc(NC(=O)COC(=O)c2ccc(NS(=O)(=O)c3ccc(F)c(F)c3)cc2)cc1,inactive
13,C=CCNc1nc(-c2cc3ccccc3o2)cs1,inactive
14,Nc1ccc(-c2cnc(-c3ccc(N)cc3)nc2)cc1,inactive
15,CN1CCN(c2ncnc3c2cnn3-c2ccc(Cl)cc2)CC1,inactive
16,COC(=O)c1ccc(CSc2nnc(-c3c[nH]c4ccccc34)n2-c2ccccc2)cc1,inactive
17,O=C(NC(=S)NC1CCCCC1)c1ccccc1[N+](=O)[O-],inactive
18,COc1ccc2c(=O)c(-c3nc(C)cs3)coc2c1,inactive
19,CN(C(=O)NC(=O)C1=C(N2CCOCC2)/C(=C/c2ccccc2)CC1)S(C)(=O)=O,inactive
20,COc1ccc(-c2cc3ccc(F)cc3cn2)cc1,inactive

row,Compound,Potency
1,O=C(Oc1ccccc1/C=C\C(=O)c1cc2ccccc2o1)c1cccc(F)c1,inactive
2,Cc1cccc(NC(=O)/C=C/c2ccc(Cl)cc2)n1,inactive
3,CCOC(=O)c1csc(Nc2nc3ccc(F)cc3s2)n1,inactive
4,CC(=O)c1ccc(N2Cc3ccccc3C2=NC(=O)c2cccs2)cc1,10.3 µM (active)
5,O=C(NCCC1=CCCCC1)c1ccc([N+](=O)[O-])cc1,inactive
6,Clc1ccc(C2=NNC(=NCC3CCCO3)SC2)cc1 (centres undefined),inactive
7,O=C(N/N=C\c1cccc(Cl)c1)c1n[nH]c2c1CCCC2,inactive
8,COCCN(Cc1cn[nH]c1-c1ccc2cc(OC)ccc2c1)C(C)C,inactive
9,CCCCCNC(=O)N[C@H](C(=O)O)C(C)C,inactive
10,Cc1ccc(OCC(=O)c2cc(C)n(C3CC3)c2C)c([N+](=O)[O-])n1,inactive
11,COc1ccc(CNC(=O)NC2CCCCC2)cc1,inactive
12,CCc1ccc2[nH]c(=O)c(CN(CCN3CCCC3)C(=O)NC3CCCCC3)cc2c1,inactive
13,COc1ccc(CCC(C)NCC(C)c2ccccc2)cc1 (centres undefined),inactive
14,CN(C)CCN(CC1CCCN(Cc2ccccc2F)C1)C(=O)c1ccc(F)cc1 (centres undefined),inactive
15,CSC1=NCCN1C(=O)c1ccc(Br)o1,inactive
16,Cc1ccc(S(=O)(=O)c2cn(CC(=O)Nc3ccccc3)c3ccc(F)cc3c2=O)cc1,inactive
17,Cc1cccc(/C(N)=N/OC(=O)c2ccc3c(c2)OCO3)c1,inactive
18,CC(OC(=O)c1cccc([N+](=O)[O-])c1)C(=O)N1CCc2ccccc21 (centres undefined),inactive
19,CCOC(=O)C(C(C)=O)C(c1ccc(OC)cc1)C(C(C)=O)C(=O)OCC (centres undefined),inactive
